Shiga inhibitor: A qHTS for Small Molecule Inhibitors of Shiga Toxin. Vero cells, Shiga toxin protein synthesis inhibition reporter. AID 2315, 2010. actives 9.2% (n = 290,000). inhibition, % at 38.7 µM; in the data active means inhibition mostly above about 28%, no sharp cut-off; inactive means mostly below about 43%; further: 0% is about no effect
Pf growth 48h: Primary qHTS for delayed death inhibitors of the malarial parasite plastid, 48 hour incubation | Potency, µM (highest dose often 28.7 µM), without a hit: at the top dose activity change, negative = inhibition, most hits filed as inhibitors | P. falciparum luciferase growth in erythrocytes, 48 h | actives 5.9% (n = 310,000); further: potency means the concentration at half of the fitted maximal effect; on the % scale 0 is the no-effect control and ±100 the full control effect
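Read-out is firefly luciferase luminescence from an integrated reporter in P. falciparum, so falling signal marks reduced parasite growth. Infected erythrocytes were at 2% hematocrit and 0.1% parasitemia (final) in Albumax-supplemented RPMI 1640.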
Pf growth 96h: Primary qHTS for delayed death inhibitors of the malarial parasite plastid, 96 hour incubation; P. falciparum luciferase reporter growth, 96 h; Potency, µM (top dose mostly 28.7 µM), without a hit: at the highest dose activity change, negative = inhibition, most hits filed as inhibitors; actives 6.9% (n = 320,000); AID 504834, 2011; further: potency means the concentration at half of the fitted maximal effect; on the % scale 0 is the no-effect control and ±100 the full control effect
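Cell-based qHTS: luciferase-tagged P. falciparum in erythrocytes (2% hematocrit, 0.05% parasitemia final) incubated with compounds for 96 hours, 37 C, 5% CO2; luciferase detection reagent then added and luminescence measured.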
CHX counter: Cycloheximide Counterscreen for Small Molecule Inhibitors of Shiga Toxin; cell reporter, cycloheximide protein synthesis inhibition counterscreen; actives 12% (n = 300,000); max response, %; in the data active means max response mostly above about 13%, no sharp cut-off; inactive means mostly below about 14%; further: read at 38.3 µM for the half of the compounds with a filed dose; 0% is about no effect
LASV entry inh: qHTS for Inhibitors of binding or entry into cells for Lassa Virus | Lassa virus pseudotype entry inhibition, cell reporter | Potency, µM (series often up to 37.9 µM), for inactives: at the top dose activity change, negative = inhibition, actives largely listed as inhibitors | actives 1.2% (n = 300,000) | AID 540256, 2011; calls by dose curve; tested in HEK293 cells; further: potency means the concentration at half of the fitted maximal effect; on the % scale 0 is the no-effect control and ±100 the full control effect; nearly all actives have a fitted effect of over 50% in size
MARV entry inh: qHTS for inhibitors of binding or entry into cells for Marburg Virus; Marburg virus pseudotyped entry inhibition, cell reporter; Potency, µM (titrated, usually from 37.8 µM), for the others: top-dose activity change, negative = inhibition, usual class: inhibitors; actives 1.8% (n = 300,000); AID 540276, 2011; calls by dose curve; tested in HEK293 cells; further: potency means the concentration at half of the fitted maximal effect; on the % scale 0 is the no-effect control and ±100 the full control effect
An asterisk follows results filed as active; i = inactive; ? = inconclusive; / = not tested or not shown; [ ] = another dose, or the depositor's remark. An excerpt weighted towards active compounds, which were near 19% of everything screened. Unless noted, the call rests on the fitted dose curve; in most records, active means well fitted inhibition curve with a large enough effect; inconclusive means small, poorly fitted or top-dose-only effect, or another doubt; inactive means no such curve, though single readings can be large or run the other way.

SMILES | Shiga inhibitor | Pf growth 48h | Pf growth 96h | CHX counter | LASV entry inh | MARV entry inh
Cc1ccc(Nc2nnc(SCn3nnc4ccccc4c3=O)s2)cc1 | 116.3* | / | 17.8% | 30.9* | -23.9% | 19.3%
CCN(CC)S(=O)(=O)c1ccc2oc(C(=O)NCc3ccc(C)cc3)c(C)c2c1 | -6.3 | 9.28µM* | / | 0.3 | ? | ?
O=C(Cc1ccccc1)c1nc2ccccc2s1 | 131.1* | ? | ? | 74.4* | ? | 38.2%
O=C(NNC(=S)NC(=O)c1cccnc1)c1ccc(Cl)cc1 | -26.2 | ? | 22.4% | 19.1* | -1.1% | 0.1%
COc1ccc(NCC(=O)NN=C2CCS(=O)(=O)c3ccc(F)cc32)cc1 | / | / | / | / | ? | 8.3%
O=S(=O)(c1cccs1)N1CCN(Cc2cccc(F)c2)CC1 | -7.7 | 30.2% | 40.7% | -1.9 | / | /
O=C(Nc1ccccc1)Nc1ccc(Oc2cccnc2)nc1 | 39.3* | 167.7% | 21.8% | 41.8* | 2.8% | ?
O=C1NC(=Nc2ccccc2)S/C1=C\C=C\c1ccco1 | -8.5 | ? | ? | 4.4 | ? | ?
CCCNC(=O)c1cc(S(=O)(=O)N2CCCCC2)ccc1N1CCOCC1 | / | ? | -8.3% | / | 26.0% | -1.6%
O=C(O)c1cc(-c2ccc(-c3c(-c4ccc5c(c4)OCO5)noc3-c3ccsc3)cc2)nc2ccccc12 | 60.6* | 2.4% | ? | 35.9* | / | /
CNC(=O)c1cc(-c2ccc(F)cc2)cc(-c2ccc(S(=O)(=O)N3CCCC3)cc2)c1N | / | / | / | / | 8.88µM* | /
O=C(NCCO)c1ccc(CSc2nc3ccccc3[nH]2)cc1 | 18.5 | 54.8% | 94.5% | 17.4* | ? | -8.3%
O=C(/C=C/c1ccc(N2CCC(c3ccccc3)=N2)cc1)c1ccccc1 | 79.6* | 105.9% | 34.4% | 39.0* | -9.3% | 2.5%
COc1ccc(C(=O)C2CCN(CC(=O)Nc3ccc(OC)cc3OC)CC2)cc1 | -6.0 | 0.5% | -17.5% | 0.8 | -20.2% | ?
O=C(Nc1ccc(F)cc1)Nc1nnc(-c2ccco2)s1 | 112.0* | 18.5% | 16.3% | 52.6* | 13.2%[46.1 µM] | ?
COc1cccc(C(=O)Nc2c(C(=O)c3ccc(F)cc3)oc3ccccc23)c1 | / | / | / | / | -4.7%[46.1 µM] | 6.1%[46.1 µM]
CC1CCN(S(=O)(=O)c2ccc3c(ccc(=O)n3CC(=O)NCc3ccc(Cl)cc3)c2)CC1 | / | / | / | / | 23.4%[46.1 µM] | /
O=C(O)C(Cc1cn[nH]n1)=NO | -9.4 | 3.1% | 23.2% | -6.6 | / | /
O=C(CSc1nnc(NC2CC2)s1)NN1C(=O)NC2(CCCCC2)C1=O | / | -17.0% | -21.2% | / | / | /
COc1ccc(-c2cc(C(=O)N(C)Cc3ccccc3F)c3ccccc3n2)cc1OC | -17.2 | 25.9% | -9.8% | -1.2 | ? | ?
CCc1ccc2nc(N(CCN(C)C)C(=O)c3ccc4ncsc4c3)sc2c1 | 117.3* | -19.6% | 217.8% | 67.8* | -25.5% | ?
CN(C)CCCN1c2ccccc2CCc2ccccc21 | -13.3 | / | / | -1.3 | / | /
Fc1ccc(COc2cccc3cccnc23)cc1 | 91.2* | 0.6% | 51.0% | 40.6* | 24.0% | 29.9%[46.1 µM]
O=C(N/N=C/c1cn(-c2cccs2)nc1-c1ccccc1)c1ccccc1Cl | 102.4* | -4.4% | 29.7% | 21.5* | ? | ?
O=C(O)c1cccc(N/N=C/C2=C(Cl)c3cc(Cl)ccc3SC2)c1 | 129.0* | i | 8.28µM* | 65.0* | / | /
SMILES | Shiga inhibitor | Pf growth 48h | Pf growth 96h | CHX counter | LASV entry inh | MARV entry inh
Oc1cc2c(cc1O)[C@H]1c3ccccc3CNC1CC2 (some centres not stated) | / | / | / | / | / | 15.8µM*
CCOC(=O)C1=C(C)N=c2s/c(=C\c3ccc(OCC(=O)O)cc3)c(=O)n2C1c1ccccc1OC (configuration not stated) | -2.1 | 1.04µM* | 17.8% | -1.2 | / | /
CC(C)(C)NC(=O)c1ccncc1 | -6.1 | / | 10.4µM* | -1.9 | 8.8% | 3.7%
CCOC(=O)N1CCN(c2nc(N(c3ccccc3)c3ccccc3)nc(-n3ccnc3)n2)CC1 | 10.0 | ? | ? | -1.8 | / | /
COc1ccccc1CNC(=O)CCC(=O)Nc1nnc(C(C)C)s1 | -17.0 | / | -9.2% | -9.3 | -8.3% | 8.0%
O=C(CCCN1C(=O)/C(=C/c2ccccc2)SC1=S)Nc1cccc(O)c1 | 21.2* | ? | -28.8% | 12.3 | / | /
C=CCOC(=O)NC(c1ccc(F)c(F)c1)S(=O)(=O)c1ccc(Cl)cc1 (configuration not stated) | / | / | / | / | / | 1.2%[14.2 µM]
CC1=NN(c2nc(-c3ccc(C)cc3)cs2)C(=O)C1N=Nc1ccccc1O (configuration not stated) | 50.0* | ? | 12.4% | 43.1* | ? | ?
COc1ccc(C2CC(C)(c3ccc(OC)cc3)Nc3ccccc3N2)cc1 (configuration not stated) | 107.6* | ? | ? | 52.9* | ? | ?
C=CCn1c2ccccc2c(=O)c2cc(C#Cc3ccsc3)ccc21 | 17.5 | 0.0465µM* | 0.329µM* | 10.0 | / | /
Cc1ccc(N2CCN(/N=C/c3ccncc3)CC2)cc1 | -2.3 | -10.4%[5.75 µM] | 24.6% | -1.6 | / | /
Cc1[nH]ccc2c1[nH]c1cc(=O)ccc12 | -15.7 | 13.1µM* | 10.4µM* | -7.2 | 0.0%[46.1 µM] | ?
O=C(NCC1CCCO1)c1c(O)nc2sccn2c1=O (configuration not stated) | / | 0.2% | -4.9% | / | 8.4% | -14.3%[46.1 µM]
COc1cc(OC)c(OC)cc1CN(C)C(c1ccccc1)c1nnnn1-c1ccccc1C (configuration not stated) | 19.8 | ? | 10.4µM* | -2.0 | ? | ?
CNC(=O)/C(C#N)=c1\s/c(=C/C(=O)OC)c(=O)n1-c1ccccc1 | -4.1 | 8.0% | -12.2% | -1.9 | -3.2% | -14.8%
COC(C(=O)C(O)C(C)O)C1Cc2cc3cc(OC4CC(OC5CC(O)C(O)C(C)O5)C(O)C(C)O4)c(C)c(O)c3c(O)c2C(=O)C1OC1CC(OC2CC(OC3CC(C)(O)C(O)C(C)O3)C(O)C(C)O2)C(O)C(C)O1 (configuration not stated) | / | 0.0601µM* | 1.9µM* | / | / | /
N/C(CC1CC1(Cl)Cl)=N\OC(=O)c1ccccc1 (configuration not stated) | 70.9* | ? | ? | 45.0* | 17.3% | -0.3%[14.2 µM]
Cc1cccc(NC(=O)c2ccc(NS(=O)(=O)c3cccc4cccnc34)cc2)c1 | / | / | / | / | -0.4%[46.1 µM] | -0.3%[46.1 µM]
CC(=O)c1ccc2c(c1)C1C=CCC1C(c1ccncc1)N2 (configuration not stated) | 96.8* | -9.2% | 132.0% | 18.3* | 6.0% | -7.8%
CCOc1ccc2nc(N3CCCC(C(=O)NCCCN4CCCCC4)C3)sc2c1 (configuration not stated) | 35.8* | -10.5% | -19.6% | 19.7* | / | /
CC(=O)Nc1ncc([N+](=O)[O-])s1 | / | -4.1% | -5.3% | / | / | /
COc1ccc(Cn2c(O)c(/C=N/NC(=O)c3cccnc3)c3ccccc3c2=O)cc1 | -3.7 | 13.1µM* | 5.22µM* | 5.0 | -17.7% | ?
Nc1ccc(NC(=O)c2cccs2)c(Cl)c1 | 54.7* | 194.1% | ? | 32.3* | 19.2% | 16.7%
CC(C)c1ccc(C2=CC(c3cccc(Cl)c3)n3ncnc3N2)cc1 (configuration not stated) | / | / | / | / | -21.8%[46.1 µM] | /

Source: PubChem BioAssay
